# The list is not random: actives were taken first. Their share in the collection is about 0.78%.
# RGS4-Gao reg: modulators of RGS4 binding to Galphao, primary screen, biochemical, multiplexed bead flow cytometry | actives lie on both sides | binding response (% of control), % at 10 µM | 220,000 compounds, 0.33% hits; in the data active = binding response below about 49% or above about 150%; inactive = in between;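 note: fluorescent Galphao activated with aluminum fluoride binding bead-coupled RGS4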
# Target sequence (P09471 whole entry, looked up): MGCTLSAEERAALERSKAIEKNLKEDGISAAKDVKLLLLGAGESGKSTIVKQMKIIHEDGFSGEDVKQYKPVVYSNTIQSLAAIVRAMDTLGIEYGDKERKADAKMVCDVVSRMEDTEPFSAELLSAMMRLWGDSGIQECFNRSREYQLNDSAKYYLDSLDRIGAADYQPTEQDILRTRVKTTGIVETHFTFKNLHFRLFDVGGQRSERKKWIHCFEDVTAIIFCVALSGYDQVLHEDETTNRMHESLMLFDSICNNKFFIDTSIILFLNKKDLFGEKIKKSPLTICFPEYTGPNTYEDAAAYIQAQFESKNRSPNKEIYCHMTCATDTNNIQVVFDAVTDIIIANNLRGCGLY
# RGS7-Gao reg: RGS7-Galphao binding modulators, primary screen, biochemical, multiplexed bead flow cytometry; Guanine nucleotide-binding protein G(o) subunit alpha (Homo sapiens), P09471; actives lie on both sides; binding response (% of control), % at 10 µM; 220,000 compounds, 0.35% hits; in the data active = binding response below about 49% or above about 150%; inconclusive = no clear call, values can overlap the other calls; inactive = in between;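 note: fluorescent Galphao held in activated GDP-AlF4 state binding bead-coupled RGS7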
# RGS16-Gao: modulators of RGS16 binding to Galphao, primary screen, biochemical, human proteins, multiplexed bead flow cytometry; binding response (% of control), % at 10 µM; bead-based flow cytometry RGS16-Galphao binding, fluorescence; actives lie on both sides; 220,000 compounds, 0.38% hits;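 note: Galphao activated by GDP with aluminum fluoride before binding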
# Target sequence (O15492 whole entry, looked up): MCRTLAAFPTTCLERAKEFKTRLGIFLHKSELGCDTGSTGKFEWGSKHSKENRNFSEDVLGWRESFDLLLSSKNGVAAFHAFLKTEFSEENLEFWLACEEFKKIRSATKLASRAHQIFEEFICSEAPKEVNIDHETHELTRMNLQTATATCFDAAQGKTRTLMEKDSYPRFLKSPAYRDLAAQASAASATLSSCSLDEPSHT
# Target sequence (P09471 whole entry, looked up): as the sequence (P09471 whole entry, looked up) above
# RGS8-Gao reg: RGS8-Galphao binding modulators, primary screen, biochemical, multiplexed bead flow cytometry. response (percent of control binding), % at 10 µM. AID 1423, 2008. actives lie on both sides. Guanine nucleotide-binding protein G(o) subunit alpha (Homo sapiens), P09471. 220,000 compounds, 0.34% hits; in the data active = response below about 60% or above about 140%; inactive = in between;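 note: Galphao activated as the GDP aluminium fluoride complex binding bead-coupled RGS8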
# RGS4-Gao HTS: modulators of RGS–Galpha-o binding, primary screen, biochemical, multiplexed beads, flow cytometry, RGS4/7/8/16/19. shares compounds with RGS16-Gao. multiplexed bead flow cytometry. RGS4–Galpha-o binding response, % at 10 µM. 1,600 compounds, 99% hits. AID 1504, 2009;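 note: fluorescently labeled Galpha-o bound to GDP with aluminium fluoride binding biotinylated RGS beads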
# Avidin counter: disruption of biotin probe capture by avidin, counter-screen for RGS protein interaction modulators, biochemical, flow cytometry, bead-based; 1,700 tested, under 10 active; shares compounds with RGS16-Gao; streptavidin beads, fluorescein-biotin binding; inhibition, % at 10 µM; AID 1783, 2009;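 active = inhibition above 50%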;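 note: median green fluorescence of gated singlet beads compared with DMSO control wells; 0% = DMSO wells and 100% = complete loss of bead fluorescence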
# RGS8-Gao single: RGS8-Galphao binding modulators, confirmation, biochemical, multiplexed bead flow cytometry, single concentration. 1,700 compounds, 3% hits. AID 1836, 2009. bead-based flow cytometry RGS8-Galphao binding, fluorescence; actives lie on both sides. shares compounds with RGS16-Gao. binding response (% of control), % at 10 µM; in the data active = binding response below about 72% or above about 130%; inactive = in between;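 note: Galphao activated as GDP AlF4 complex before binding bead RGS8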
# RGS7-Gao confirm: RGS7-Galphao binding modulators, confirmation, biochemical, multiplexed bead flow cytometry, single concentration. shares compounds with RGS16-Gao. bead-based flow cytometry RGS7-Galphao binding; actives lie on both sides. response (percent of control binding), % at 10 µM. 1,700 compounds, 7.8% hits. AID 1837, 2009; in the data active = response below about 75% or above about 130%; inactive = in between;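 note: fluorescent Galphao activated with GDP and aluminum fluoride binding bead-coupled RGS7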
# RGS16-Gao single: modulators of RGS16-Galphao protein binding, confirmation, biochemical, single concentration, multiplexed bead flow cytometry; shares compounds with RGS16-Gao; bead-based flow cytometry; actives lie on both sides; response (% of control binding), % at 10 µM; 1,700 compounds, 4% hits; AID 1838, 2009; in the data active = response below about 74% or above about 130%; inactive = in between;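 note: Galphao activated as the GDP aluminium fluoride complex binding bead-coupled RGS16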
# RGS4-Gao single: modulators of RGS4-Galphao protein binding, confirmation, biochemical, single concentration, multiplexed bead flow cytometry; shares compounds with RGS16-Gao; actives lie on both sides; binding response (% of control), % at 10 µM; 1,700 compounds, 4% hits; AID 1840, 2009; in the data active = binding response below about 74% or above about 130%; inactive = in between
# RGS19-Gao single: regulators of RGS19-Galphao binding, confirmation, biochemical, single point, multiplexed bead flow cytometry; response (percent of control binding), % at 10 µM; AID 1841, 2009; 1,700 compounds, 5% hits; shares compounds with RGS16-Gao; bead-based flow cytometry RGS19-Galphao binding; actives lie on both sides; in the data active = response below about 50% or above about 160%; inactive = in between;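 note: 100% = no compound control and 0% = blank background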
# Active calls of the source: *; u = inconclusive; x = no result shown; [ ] = remark or other dose. Unless noted, the rule behind the calls is not given here.
SMILES,RGS4-Gao reg,RGS7-Gao reg,RGS16-Gao,RGS8-Gao reg,Avidin counter,RGS8-Gao single,RGS7-Gao confirm,RGS16-Gao single,RGS4-Gao single,RGS19-Gao single,others
COc1ccccc1OCCOCCOc1ccc(C)cc1[N+](=O)[O-],116,122,295*[activator],130,-1,99,100,99,98,113,RGS4-Gao HTS=116*
CC(C)(C)c1ccc(-c2noc(C(=O)NN)n2)cc1,83,u,14*,69,-1,107,111,105,110,112,RGS4-Gao HTS=83*
c1coc(-c2ccnc(-n3cccc3)n2)c1,94,u,92,97,x,x,x,x,x,x,
Cc1cc(/C=C2\SC(=S)N(C)C2=O)c(C)n1-c1cccc(O)c1,96,u,99,102,x,x,x,x,x,x,
Cc1cccc(C)c1NC(=O)C(=O)c1cn(C)c2ccccc12,97,102,99,99,x,x,x,x,x,x,
CC(=O)c1c(OC(=O)c2ccc(C)cc2)c2ccccc2n1C,101,105,108,103,x,x,x,x,x,x,
CC(=O)Nc1ccc(-c2nnn(CC(=O)c3ccc(F)cc3)n2)cc1Cl,99,u,103,98,x,x,x,x,x,x,
Cc1cc(OC(=O)c2ccc(S(=O)(=O)N3CCCCC3)cc2)c([N+](=O)[O-])c(=O)[nH]1,95,102,107,103,x,x,x,x,x,x,
Cc1ccc(S(=O)(=O)NCCc2nnc3ccc(SCC(=O)Nc4nc5ccccc5s4)nn23)cc1,105,109,177*[activator],114,0,95,91,93,92,82,RGS4-Gao HTS=105*
CCOC(=O)CNC(=O)CSc1nnc(SCC(=O)NCC(=O)OCC)s1,103,115,123,99,x,x,x,x,x,x,
Cc1nc2ccccc2cc1C(=O)Nc1ccccc1Cl,148,157*[activator],150,140,0,101,104,100,102,100,RGS4-Gao HTS=148*
COCc1nnc(NC(=O)c2ccc(NC(C)=O)cc2)s1,46*,53,50,64,-2,104,100,108,100,81,
COc1ccc(-n2c(C)cc(/C=C3/SC(=S)N(C)C3=O)c2C)cc1,-20*,-5.5*,-2.3*,2.9*,3,99,104,98,98,103,
CCOC(=O)C1(CC)NC(c2ccco2)C2C(=O)N(C)C(=O)C21 (stereo not drawn),102,99,99,104,x,x,x,x,x,x,
O=C1CSC(=Nc2ccc(Cl)cc2)N1Cc1cccnc1,5.3*,u,19*,55*,0,93,90,93,94,109,
CCOc1ccc(C(=O)Nc2cc(C)c3c(=O)oc4ccccc4c3n2)cc1,97,95,101,102,x,x,x,x,x,x,
COCc1cc(C)nc(SCC(=O)Nc2ccc(C)c(C)c2)c1C#N,100,99,-63*,102,x,x,x,x,x,x,RGS4-Gao HTS=100*
O=C(Nc1cccc2ncccc12)c1cccc(F)c1,88,93,97,96,x,x,x,x,x,x,
Cc1ccc(N2C(=O)c3cccc4c(Oc5ccccc5[N+](=O)[O-])ccc(c34)C2=O)c(C)c1,121,122,235*[activator],126,1,107,110,107,108,115,RGS4-Gao HTS=121*
O=C(O)CCSc1nnc(SCC(=O)NCC(F)(F)F)s1,93,85,8.8*,72,-2,103,106,102,103,101,RGS4-Gao HTS=93*
COc1cccc(-c2cc(C(=O)Nc3cccc(O)c3)no2)c1,96,97,96,99,x,x,x,x,x,x,
CC(=O)/C(=N/Nc1ccccc1Cl)Sc1nnc(C(O)c2ccccc2)n1-c1ccccc1 (stereo not drawn),99,98,90,100,x,x,x,x,x,x,
CC(=O)Nc1ccc(N/C=C(\C=O)c2nc3ccccc3o2)cc1,104,104,102,104,x,x,x,x,x,x,
CC1(C)C(=O)OC(c2cccs2)C2(CCCCC2)C1=O (stereo not drawn),91,89,95,97,x,x,x,x,x,x,
c1ccc(CSc2nnc3ccc(-c4cccs4)nn23)nc1,102,u,104,101,x,x,x,x,x,x,
SMILES,RGS4-Gao reg,RGS7-Gao reg,RGS16-Gao,RGS8-Gao reg,Avidin counter,RGS8-Gao single,RGS7-Gao confirm,RGS16-Gao single,RGS4-Gao single,RGS19-Gao single,others
O=C1COc2ccc(C(=O)COC(=O)CNC(=O)C3CCCCC3)cc2N1,153*[activator],167*[activator],154,145*[activator],1,94,92,98,93,102,
Cn1c(CSCc2ccc(Cl)cc2)nnc1SCC(=O)Nc1nc2ccccc2s1,x,x,x,x,-1,98,101,99,102,103,
O=C1COc2ccc(-c3csc(NCC4CCCO4)n3)cc2N1 (stereo not drawn),99,97,97,100,x,x,x,x,x,x,
O=C(NCc1ccccn1)c1nc(-c2ccc(C(F)(F)F)cc2)no1,99,97,104,101,x,x,x,x,x,x,
Cn1cc(Br)c(C(=O)Nc2ncc(Br)s2)n1,15*,12*,8.7*,14*,1,102,90,97,92,100,
Cc1ccc(Cl)c(NC(=O)CCl)c1Cl,101,u,102,101,x,x,x,x,x,x,
O=C(Nc1ccc(Cl)cc1)OCc1ccccn1,89,94,91,97,x,x,x,x,x,x,
COc1ccccc1-c1c(C)nn2c(N3CCN(c4ccccc4OC)CC3)cc(C)nc12,105,104,91,99,x,x,x,x,x,x,
O=C(O)COc1ccccc1/C=N/NC(=O)Cc1csc(Nc2cccc(C(F)(F)F)c2)n1,39*,u,32,40*,-1,104,103,105,101,108,

# Assay outcomes from PubChem.
